Source: PubChem (National Center for Advancing Translational Sciences (NCATS))
Only some compounds are listed: those with a hit (about 10% of all), similar ones and a draw of the others.
JMJD2A Tudor: inhibitors of human JMJD2A Tudor domain; O75164; Potency, µM (doses to about 114 µM), inactives show top-dose activity change, negative = inhibition, most hits filed as inhibitors; AlphaScreen JMJD2A-Tudor / H3K4me3 peptide binding; 390,000 tested, 4.4% active; AID 504339; also: potency is read from the fitted curve at half-maximal effect; % is scaled to controls: 0 for no effect and ±100 for the full control effect; nearly all actives have a fitted effect of over 50% in size
Target sequence (O75164 whole entry, looked up, the tested form may be a part): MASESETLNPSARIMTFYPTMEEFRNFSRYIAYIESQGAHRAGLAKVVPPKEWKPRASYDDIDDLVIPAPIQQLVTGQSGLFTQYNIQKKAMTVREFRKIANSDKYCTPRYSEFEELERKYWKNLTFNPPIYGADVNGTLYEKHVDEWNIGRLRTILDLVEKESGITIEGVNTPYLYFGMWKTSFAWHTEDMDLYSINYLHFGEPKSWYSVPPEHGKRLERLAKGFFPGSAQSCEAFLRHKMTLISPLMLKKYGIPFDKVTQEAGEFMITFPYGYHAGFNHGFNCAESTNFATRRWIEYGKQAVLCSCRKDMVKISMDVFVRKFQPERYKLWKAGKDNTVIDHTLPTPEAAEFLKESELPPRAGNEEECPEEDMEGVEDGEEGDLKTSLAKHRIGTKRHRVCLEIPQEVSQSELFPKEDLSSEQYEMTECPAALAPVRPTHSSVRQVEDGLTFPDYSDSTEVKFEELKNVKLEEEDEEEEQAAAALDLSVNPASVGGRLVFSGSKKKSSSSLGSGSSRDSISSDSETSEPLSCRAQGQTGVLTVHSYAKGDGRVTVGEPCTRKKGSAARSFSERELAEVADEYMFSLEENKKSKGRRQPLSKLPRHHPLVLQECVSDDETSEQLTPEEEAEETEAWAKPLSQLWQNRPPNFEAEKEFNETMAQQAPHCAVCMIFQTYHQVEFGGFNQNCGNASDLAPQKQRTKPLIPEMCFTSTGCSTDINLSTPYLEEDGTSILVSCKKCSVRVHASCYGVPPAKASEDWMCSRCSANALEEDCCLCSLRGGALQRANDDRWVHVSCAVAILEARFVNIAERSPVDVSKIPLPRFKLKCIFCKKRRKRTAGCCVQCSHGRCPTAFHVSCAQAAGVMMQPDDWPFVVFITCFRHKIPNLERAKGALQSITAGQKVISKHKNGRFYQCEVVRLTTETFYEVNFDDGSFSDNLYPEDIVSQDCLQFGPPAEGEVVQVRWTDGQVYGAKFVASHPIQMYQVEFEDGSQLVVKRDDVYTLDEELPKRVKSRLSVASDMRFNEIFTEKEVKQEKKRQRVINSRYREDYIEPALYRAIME
Six1-Eya2 blk: blocks human Six1 binding to Eya2; Q15475+O00167; AlphaScreen GST-Six1/His-Eya2 binding, biochemical; active compounds read low; activity change, % (no concentration beside the values); 360,000 tested, 0.56% active; AID 651725; in the data active = activity change below about -65%; inconclusive = mostly about -30% to -63%; also: % is scaled to controls: 0 for no effect and ±100 for the full control effect
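AlphaScreen luminescence read after one hour at 37 °C in darkness. Pin-transferred compounds met GST-Six1 and His-Eya2 protein (5X stock 250 nM/500 nM) plus glutathione donor and Ni-chelate acceptor beads (5X, 50 ug/mL).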
BAZ2B block: BAZ2B (human) inhibition; Potency, µM (highest dose often 114 µM), for the others: at the highest dose activity change, negative = inhibition, actives largely listed as inhibitors; AID 504333; AlphaScreen BAZ2B-H3K14Ac peptide displacement; 360,000 tested, 4.4% active; Q9UIF8; also: potency is read from the fitted curve at half-maximal effect; % is scaled to controls: 0 for no effect and ±100 for the full control effect; nearly all actives have a fitted effect of over 60% in size
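Complex of BAZ2B and biotin-H3K14Ac (50 nM apiece) forms over 30 min at RT, then faces library compounds up to 110 uM for another 30 min; AlphaScreen beads added, 20 min dark incubation, luminescence read.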
HP1b chromo inh: inhibitors of HP1-beta chromodomain binding to methylated histone tails | P83916 | AlphaScreen HP1-beta / biotin-H3K9me3 peptide binding | Potency, µM (titrated, usually from 114 µM), without a hit: at the top dose activity change, negative = inhibition, usual class: inhibitors | 390,000 tested, 0.56% active | AID 540317; also: potency is read from the fitted curve at half-maximal effect; nearly all actives have a fitted effect of over 70% in size
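HP1-beta protein (50 nM final) preincubated 30 min at room temperature with biotinylated H3(1-18)K9me3 peptide (50 nM) in PBS pH 7.4, 0.01% Tween-20, then compound added for 30 min. AlphaScreen streptavidin donor/nickel chelate acceptor beads (10 ug/mL final), 30 min dark, luminescence read.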
G9a inh: blocks human histone lysine methyltransferase G9a | Q96KQ7 | G9a H3K9 monomethylation, AlphaScreen, 2 h | 350,000 tested, 8.8% active | Potency, µM (series often up to 102 µM), without a hit: top-dose activity, negative = inhibition, most hits filed as inhibitors; also: potency is read from the fitted curve at half-maximal effect; % is scaled to controls: 0 for no effect and ±100 for the full control effect; nearly all actives have a fitted effect of over 75% in size
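AlphaScreen detection with an anti-monomethyl H3K9 antibody quantified product after a 2 h room-temperature reaction containing 500 nM biotinylated H3K9 peptide, 20 µM SAM and 20 nM enzyme, which had been preincubated 15 min with compound.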
CtBP-E1A inh: CtBP/E1A binding inhibition; AID 651724; AlphaScreen GST-E1A/His-CtBP binding, 1536-well; active compounds read low; activity change, % (test concentration not listed); 340,000 tested, 0.49% active; in the data active = activity change below about -65%; inconclusive = mostly about -30% to -63%; also: % is scaled to controls: 0 for no effect and ±100 for the full control effect
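Steps: dispense buffer (Tris pH 8.0, NaCl 300 mM, TCEP 1 mM, BSA, Tween 20); add 5X protein mix (GST-E1A, His-CtBP, 125 nM each); pin 23 nL compound; 2 h at 37 °C, dark; add 5X beads (50 ug/mL); 1 h; read.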
* hit, by the source's call; ? = inconclusive; nt = not tested or not shown; [ ] = another dose, or the depositor's remark. Unless noted, calls follow the shape of the dose curve; as a rule, active = well fitted inhibition curve with a large enough effect; inconclusive = small, poorly fitted or top-dose-only effect; inactive = no such curve, though single readings can be large or run the other way.

SMILES | JMJD2A Tudor | Six1-Eya2 blk | BAZ2B block | HP1b chromo inh | G9a inh | CtBP-E1A inh
O=C(NNc1cc(Cl)ccc1Cl)c1cccs1 | -12% | 2 | 17% | 19% | 56µM* | 9
O=C(O)CCc1ccc(-c2ccccc2)n1-c1cccc(Br)c1 | ? | nt | ? | -22% | 16µM* | nt
O=C1CC(c2ccco2)Sc2ccccc2N1 (centres undefined) | -26% | -4 | -17% | 19% | 40µM* | 0
CN1OC[C@@H]2CN[C@H](c3cccc(Oc4ccccc4)c3)C[C@@H]21 | nt | 0 | nt | nt | nt | 4
C=C1CCC[C@]2(C)C[C@H]3OC(=O)C(CNCC(OC)OC)[C@H]3CC12 (some centres undefined) | -22% | 9 | -16% | -11% | 79µM* | 4
Cc1ccc(CNC(=O)CCC2CCCN(Cc3cccc4cccnc34)C2)o1 (centres undefined) | -32% | -7 | ? | 3% | 40µM* | -9
CC1=C(C#N)C(=O)NC(=O)/C1=C/c1ccc(-c2ccc(S(N)(=O)=O)cc2)o1 | 71µM* | -21 | 45µM* | ? | 8.9µM* | 1
CCC(Oc1ccccc1)C(=O)NC1CCCCCC1 (centres undefined) | -5% | 5 | 7% | 61% | 4% | 1
Cc1ccc(NS(=O)(=O)c2ccc3c(c2)[C@H]2C=CC[C@H]2[C@@H](c2ccc(F)cc2)N3)cc1C | ? | nt | ? | -8% | 5.6µM* | nt
Cc1cnc(NC(=O)CC2OC(=O)c3ccccc32)s1 (centres undefined) | -16% | 1 | -6% | -11% | -36% | 4
O=C(NNC1CC(=O)N(c2ccc(Br)cc2)C1=O)c1cccs1 (centres undefined) | -6% | -2 | -17% | 67% | 14%[12.7 µM] | 0
Cc1ccc(NC(=O)C(Cc2ccccc2)NS(=O)(=O)c2cccs2)cc1Cl (centres undefined) | -4% | nt | 1% | 31% | 6%[59 µM] | nt
Cn1c(-c2ccc(-c3ccccc3)cc2)c[nH]c1=S | ? | -15 | -34% | -4% | 14µM* | -4
CC1=C(C(=O)NCc2cccc(Cl)c2)C2(CCCCCC2)OC1=O | -12% | nt | 10% | 7% | 1%[59 µM] | nt
Cc1cc(Nc2ccc(N(C)C)cc2)n2ncnc2n1 | -15% | 0 | -8% | 11% | 45µM* | -4
CN(C)CCCNc1c2c(nc3ccccc13)CCC2 | -28% | 3 | -4% | 38% | 40µM* | nt
CC(=O)c1ccc(N2CCN(c3ccnc4cc(Cl)ccc34)CC2)cc1 | -13% | 20 | ? | 32% | 4% | 2
Cc1cccc2c1cnn2C(=O)Nc1ccc(Br)cc1F | 10% | 5 | -6% | 24% | 35µM* | 12
CN(C)CCCN(C(=O)CCS(=O)(=O)c1ccccc1)c1nc2cc3c(cc2s1)OCO3 | -21% | 3 | -11% | 35% | nt | 9
COc1ccc(-c2noc(CSc3nnc(-c4ccncc4)n3-c3ccc(C)cc3)n2)cc1OC | -34% | nt | -2% | 38% | -3%[59 µM] | nt
CCOC(=O)c1c(S(=O)(=O)N2CCCC(C(=O)Nc3cccc(Cl)c3)C2)c(C)n(C)c1C (centres undefined) | -31% | nt | -2% | 4% | -19%[59 µM] | nt
Cc1cc(C)cc(OCCSc2nc(-c3ccc(C(C)(C)C)cc3)nc3cc(=O)[nH]n23)c1 | -36% | nt | -17% | 3% | -10%[59 µM] | nt
COc1ccc(Oc2ncc3nc(-c4cccc(C#N)c4)c(=O)n(CCC#N)c3n2)cc1 | nt | nt | nt | nt | 6%[0.501 µM] | nt
COc1ccc(NC(=O)N2CC[C@@]3(CCCN(C(=O)c4cccn4C)C3)C2)cc1 | nt | nt | nt | nt | 2%[12.7 µM] | nt
O=C(O)CC(NCc1ccco1)C(=O)OCC1CCCO1 (centres undefined) | ? | -4 | 50µM* | 17% | 7.9µM* | 3
SMILES | JMJD2A Tudor | Six1-Eya2 blk | BAZ2B block | HP1b chromo inh | G9a inh | CtBP-E1A inh
O=C(NC(C(=O)c1ccccc1)n1c(=O)cc[nH]c1=S)c1ccccc1 (centres undefined) | ? | 2 | 1% | 37% | 14µM* | 10
O=C(CSc1nc2scc(-c3ccco3)c2c(=O)n1-c1ccccc1)NCC1CCCO1 (centres undefined) | ? | -7 | 35µM* | 3% | 8.9µM* | -3
CCc1cccc(OCC(=O)N(C)CC(=O)Nc2cccc(F)c2)c1 | -10% | 3 | 9% | 19% | 50µM* | 0
CC(C)CC(NC(N)=O)C(=O)OCC(=O)N(Cc1ccccc1)Cc1ccccc1 (centres undefined) | -10% | 4 | 4% | 0% | 3% | 0
CCOCC(=O)Nc1nnc(Cc2ccc(OC)c(OC)c2)s1 | -16% | 4 | -16% | -19% | 16µM* | -8
O=C(CSc1nccc(=O)[nH]1)c1ccccc1Br | -1% | -70* | -18% | 1% | 7.9µM* | -68*
CC1(C)SC2C(C(=O)O)N=C(Cc3ccccc3)N2C1C(=O)O (centres undefined) | ? | -81* | nt | 71% | nt | -84*
O=c1[nH]cnc2c1N1CCC2CC1 | 28µM* | -17 | ? | 10% | 45µM* | -7
Cc1nc2ccc(S(=O)(=O)N(C)CC(=O)Nc3ccc(Br)c(C)c3)cc2s1 | -12% | nt | 3% | 7% | -5%[59 µM] | nt
O=C(CCCN1C(=O)/C(=C/c2cccs2)SC1=S)Nc1ccc(O)c(C(=O)O)c1 | nt | nt | ? | nt | 45µM* | nt
COC(=O)c1cc(NC(=O)c2ccc(C)cc2)c(=O)oc1C | ? | 8 | -2% | 45% | ? | 3
COc1cc(CNCc2ccccn2)ccc1OCc1ccc(Cl)cc1Cl | ? | -25 | ? | 5% | 40%[12.7 µM] | -28
CCOc1ccccc1C(=O)NCC(=O)N(C)CC(=O)Nc1ccc(N2CCOCC2)cc1 | nt | 1 | nt | nt | nt | 4
Cn1c(-c2sc3ccccc3c2Cl)n[nH]c1=S | 22µM* | -2 | -12% | -27% | ? | 0
CC1=CC2=NC(=O)/C(=C\c3cc(C)n(-c4ccccc4F)c3C)C(=N)N2O1 | -15% | 7 | -5% | 0% | 4%[59 µM] | -11
S=c1[nH]nc(-c2ccccc2Br)n1Cc1ccccc1 | -74% | 6 | -3% | -11% | nt | nt
Cc1nc(-c2ccc(O)c(O)c2)cs1 | 4µM* | -4 | -36% | ? | 1.4µM* | -3
CCCSC1=C(C#N)C(c2ccccc2C)CC(=O)N1 (centres undefined) | -8% | 2 | 7% | 33% | 25µM* | 2
CCCOc1ccc(N2C(=O)CC(SCCN)C2=O)cc1 (centres undefined) | -6% | 0 | -6% | 26% | 3.5µM* | -1
O=S(=O)(NCCS(=O)(=O)N1CCN(c2ccc(F)cc2)CC1)c1ccc(F)cc1 | nt | 1 | nt | nt | nt | -6
COc1ccc(NC(=O)CN2C(=O)NC(c3ccccc3)(c3ccccc3)C2=O)cc1OC | ? | -14 | -28% | -3% | ? | 0
Cc1ccc(C(=O)N/C(=C\c2ccc(-c3ccccc3[N+](=O)[O-])o2)C(=O)NCCCN2CCOCC2)cc1 | ? | -12 | ? | 0% | 45µM* | -26
